Source: ChEMBL document CHEMBL2218924, “A broad activity screen in support of a chemogenomic map for kinase signalling research and drug discovery” (Biochem J, 2013)

Key:
[1] = molecular target: Ribosomal protein S6 kinase alpha-4 (Homo sapiens) (UniProt O75676); conditions: at 10 µM
[2] = molecular target: SRSF protein kinase 3 (Homo sapiens) (UniProt Q9UPE1); conditions: at 1 µM
[3] = molecular target: SRSF protein kinase 3 (Homo sapiens) (UniProt Q9UPE1); conditions: at 10 µM
[4] = molecular target: T1, Serine/threonine-protein kinase 4 (Homo sapiens) (UniProt Q13043); conditions: at 1 µM
T1 sequence (whole entry): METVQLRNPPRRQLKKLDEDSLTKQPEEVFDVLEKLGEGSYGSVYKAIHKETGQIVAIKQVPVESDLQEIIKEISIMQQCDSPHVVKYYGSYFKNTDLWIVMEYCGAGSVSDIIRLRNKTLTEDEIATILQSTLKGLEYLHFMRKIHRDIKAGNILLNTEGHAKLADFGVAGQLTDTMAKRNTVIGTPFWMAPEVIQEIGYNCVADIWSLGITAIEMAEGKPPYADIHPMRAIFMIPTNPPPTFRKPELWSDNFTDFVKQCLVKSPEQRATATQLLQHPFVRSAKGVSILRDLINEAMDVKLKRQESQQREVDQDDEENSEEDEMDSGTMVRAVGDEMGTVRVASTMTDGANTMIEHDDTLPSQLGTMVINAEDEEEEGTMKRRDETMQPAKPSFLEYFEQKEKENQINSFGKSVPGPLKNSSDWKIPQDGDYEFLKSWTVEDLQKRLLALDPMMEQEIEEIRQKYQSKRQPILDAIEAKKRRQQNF

[5] = molecular target: T1, Serine/threonine-protein kinase 4 (Homo sapiens); conditions: at 10 µM
[6] = molecular target: T2, Serine/threonine-protein kinase 3 (Homo sapiens) (UniProt Q13188); conditions: at 10 µM
T2 sequence (whole entry): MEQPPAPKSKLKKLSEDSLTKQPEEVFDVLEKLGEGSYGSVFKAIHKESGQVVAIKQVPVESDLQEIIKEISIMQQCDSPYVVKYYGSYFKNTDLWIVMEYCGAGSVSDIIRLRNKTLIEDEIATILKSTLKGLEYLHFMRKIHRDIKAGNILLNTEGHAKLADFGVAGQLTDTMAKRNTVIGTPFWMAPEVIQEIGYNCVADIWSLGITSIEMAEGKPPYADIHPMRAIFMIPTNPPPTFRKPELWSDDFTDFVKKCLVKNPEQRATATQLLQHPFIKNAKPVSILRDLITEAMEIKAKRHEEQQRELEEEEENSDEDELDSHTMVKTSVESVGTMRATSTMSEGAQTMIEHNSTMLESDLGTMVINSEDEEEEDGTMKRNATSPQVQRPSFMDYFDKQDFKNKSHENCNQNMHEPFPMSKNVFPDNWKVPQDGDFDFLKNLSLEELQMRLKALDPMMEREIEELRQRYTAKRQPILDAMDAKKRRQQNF

[7] = molecular target: Serine/threonine-protein kinase 24 (Homo sapiens) (UniProt Q9Y6E0); conditions: at 1 µM
Sequence of Serine/threonine-protein kinase 24 (Homo sapiens) (Q9Y6E0 whole entry, looked up): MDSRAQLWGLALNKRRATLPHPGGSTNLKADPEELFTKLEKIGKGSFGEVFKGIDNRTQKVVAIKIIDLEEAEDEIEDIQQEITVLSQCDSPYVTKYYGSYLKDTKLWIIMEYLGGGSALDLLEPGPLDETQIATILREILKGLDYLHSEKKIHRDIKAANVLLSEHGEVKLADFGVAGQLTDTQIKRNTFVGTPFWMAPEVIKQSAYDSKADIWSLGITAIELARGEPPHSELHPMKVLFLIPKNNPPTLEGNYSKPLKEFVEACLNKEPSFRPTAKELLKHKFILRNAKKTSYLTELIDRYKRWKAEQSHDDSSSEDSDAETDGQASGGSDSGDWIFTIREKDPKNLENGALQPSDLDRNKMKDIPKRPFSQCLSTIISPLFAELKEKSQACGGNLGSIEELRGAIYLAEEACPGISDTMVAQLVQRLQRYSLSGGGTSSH

[8] = molecular target: Serine/threonine-protein kinase 24 (Homo sapiens) (UniProt Q9Y6E0); conditions: at 10 µM
[9] = molecular target: Ribosomal protein S6 kinase alpha-4 (Homo sapiens) (UniProt O75676); conditions: at 1 µM
[10] = molecular target: T2, Serine/threonine-protein kinase 3 (Homo sapiens); conditions: at 1 µM

Sequence of SRSF protein kinase 3 (Homo sapiens) (Q9UPE1 whole entry): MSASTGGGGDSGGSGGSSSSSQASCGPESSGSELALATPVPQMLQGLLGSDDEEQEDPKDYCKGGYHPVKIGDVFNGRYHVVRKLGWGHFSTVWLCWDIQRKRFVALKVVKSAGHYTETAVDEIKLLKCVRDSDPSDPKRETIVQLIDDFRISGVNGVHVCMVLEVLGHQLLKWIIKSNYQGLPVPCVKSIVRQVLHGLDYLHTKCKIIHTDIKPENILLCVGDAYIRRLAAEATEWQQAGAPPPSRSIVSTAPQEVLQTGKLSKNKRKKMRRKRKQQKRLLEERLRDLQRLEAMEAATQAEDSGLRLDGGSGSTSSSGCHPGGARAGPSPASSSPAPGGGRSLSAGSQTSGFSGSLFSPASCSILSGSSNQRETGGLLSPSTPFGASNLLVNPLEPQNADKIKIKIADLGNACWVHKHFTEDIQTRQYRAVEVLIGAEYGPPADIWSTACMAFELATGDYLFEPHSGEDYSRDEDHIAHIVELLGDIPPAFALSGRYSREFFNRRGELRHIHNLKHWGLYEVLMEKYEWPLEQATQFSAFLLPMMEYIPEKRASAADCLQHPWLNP
Sequence of Ribosomal protein S6 kinase alpha-4 (Homo sapiens) (O75676 whole entry, looked up): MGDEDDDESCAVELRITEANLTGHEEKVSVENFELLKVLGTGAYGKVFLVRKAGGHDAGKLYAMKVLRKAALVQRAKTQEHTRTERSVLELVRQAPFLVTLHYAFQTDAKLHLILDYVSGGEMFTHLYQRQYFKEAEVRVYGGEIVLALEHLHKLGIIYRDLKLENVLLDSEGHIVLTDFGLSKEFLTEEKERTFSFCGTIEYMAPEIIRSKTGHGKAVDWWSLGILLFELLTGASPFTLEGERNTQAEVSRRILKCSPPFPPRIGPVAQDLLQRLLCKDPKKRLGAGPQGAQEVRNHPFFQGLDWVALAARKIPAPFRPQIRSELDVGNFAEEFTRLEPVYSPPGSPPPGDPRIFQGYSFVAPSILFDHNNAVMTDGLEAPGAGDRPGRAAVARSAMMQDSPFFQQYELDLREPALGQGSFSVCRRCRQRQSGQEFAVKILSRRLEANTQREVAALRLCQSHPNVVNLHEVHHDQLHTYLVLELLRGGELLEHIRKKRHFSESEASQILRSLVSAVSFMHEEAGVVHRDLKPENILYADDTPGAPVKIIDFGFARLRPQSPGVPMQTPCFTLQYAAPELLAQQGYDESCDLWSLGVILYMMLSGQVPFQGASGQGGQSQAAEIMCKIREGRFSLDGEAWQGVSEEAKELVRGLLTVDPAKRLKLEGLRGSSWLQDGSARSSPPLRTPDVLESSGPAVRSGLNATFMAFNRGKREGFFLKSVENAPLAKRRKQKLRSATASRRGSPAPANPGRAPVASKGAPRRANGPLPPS

| Structure (SMILES) | residual activity [1] [%] | residual activity [2] [%] | residual activity [3] [%] | residual activity [4] [%] | residual activity [5] [%] | residual activity [6] [%] | residual activity [7] [%] | residual activity [8] [%] | residual activity [9] [%] | residual activity [10] [%] |
| --- | --- | --- | --- | --- | --- | --- | --- | --- | --- | --- |
| COc1ccc2c(c[n+](C)c3c4cc5c(cc4ccc23)OCO5)c1OC | 94 | 110 | 66 | 92 | 98 | 94 | 73 | 73 | – | – |
| COc1cc(OC)c(/C=C2\C(=O)Nc3ccccc32)c(OC)c1 | 94 | 101 | – | 108 | 105 | 91 | 80 | 76 | 96 | 102 |
| CC(C)(C)c1cc(C=C(C#N)C#N)cc(Br)c1O | – | 105 | – | 104 | 119 | – | – | 100 | – | – |
| COC(=O)[C@@]1(O)C[C@H]2O[C@]1(C)n1c3ccccc3c3c4c(c5c6ccccc6n2c5c31)C(=O)NC4 | 0 | 11 | 2 | 5 | 1 | 1 | 14 | 0 | -1 | 2 |
| c1cc(-c2cnn3cc(-c4ccc(OCCN5CCCCC5)cc4)cnc23)ccn1 | 70 | – | – | – | – | – | – | – | 103 | – |
| O=C1NC(=O)c2c1c1c3ccccc3n3c1c1c2c2ccccc2n1C1CCC3O1 | 64 | 99 | 96 | 19 | -1 | 12 | 80 | 65 | 56 | 10 |
| COc1ccc2c(c1)/C(=C/c1cnc[nH]1)C(=O)N2 | 19 | – | – | – | – | 3 | – | – | 63 | 16 |
| COc1cc2ncnc(Nc3ccc(OCc4ccccc4)cc3)c2cc1OC | 101 | 122 | 89 | 95 | 104 | 81 | 70 | 90 | 99 | 111 |
| CN[C@@H]1C[C@H]2O[C@@](C)([C@@H]1OC)n1c3ccccc3c3c4c(c5c6ccccc6n2c5c31)C(=O)NC4 | -1 | – | 40 | – | – | – | – | – | 1 | – |
| C[S+]([O-])c1ccc(-c2nc(-c3ccc(F)cc3)c(-c3ccncc3)[nH]2)cc1 (centres undefined) | 81 | 102 | 101 | 111 | 109 | 93 | 115 | 102 | 102 | 104 |
| O=C1Nc2ccc3ncsc3c2/C1=C/c1c[nH]cn1 | 6 | 98 | 68 | 1 | 3 | 1 | 3 | 0 | 20 | 2 |
| CCc1nc(-c2ccc(OC)cc2)[nH]c1-c1ccncc1 | – | 123 | 103 | – | 111 | – | – | – | – | – |
| CCn1cnc2c(Nc3cccc(Cl)c3)nc(N[C@@H]3CCCC[C@@H]3N)nc21 | 60 | 95 | 71 | 64 | 47 | 70 | 78 | 59 | 79 | – |
| N/C(=N\[N+](=O)[O-])N/N=C\c1ccc(-c2cccc([N+](=O)[O-])c2)o1 | 84 | – | – | – | – | – | 98 | 79 | 97 | – |
| O=C1c2ccccc2-c2nc3nnnn3nc21 | 108 | 107 | 83 | 108 | 110 | – | – | – | 108 | – |
| O=[N+]([O-])/C=C/c1ccc2c(c1)OCO2 | 101 | 120 | 93 | 101 | – | 91 | 77 | 75 | 90 | 104 |
| CC(C)[C@H](CO)Nc1nc(Nc2cccc(Cl)c2)c2ncn(C(C)C)c2n1 | 62 | 73 | 17 | 63 | 30 | – | 58 | 20 | 95 | – |
| O=c1[nH]c2ccccc2n1C1CCN(Cc2ccc(-c3nc4cc5[nH]cnc5cc4nc3-c3ccccc3)cc2)CC1 | 96 | 112 | 91 | 102 | 80 | 80 | 72 | 80 | 106 | 106 |
